In PubChem BioAssay AID2284216 (EPA ToxCast):
The source made the active and inactive calls. Rule for the calls: active = hit-call score of the fitted dose curve at least 0.9, where 1 is the maximum; inactive = score below 0.9.

Target: rat Peripheral Benzodiazepine Receptor (PBR), Tspo (gene 24230) (UniProt P16257)
Experiment: ERF_TW_TR_rTSPO: Eurofins (ERF) Radioligand Binding Assay for rat Peripheral Benzodiazepine Receptor (PBR) Antagonism
Description: ERF_TW_TR_rTSPO is a biochemical, single-readout assay that uses extracted gene-proteins in a cell-free assay. Measurements were taken 0.25 hour after chemical dosing in a 96-well plate. See PBR Rat Binding (Antagonist Radioligand) Assay, Panlabs.ERF_TW_TR_rTSPO is an assay component calculated from the ERF_TW_TR_rTSPO assay. It is designed to measure radioligand binding using a type of binding reporter as detected by scintillation counting with radiometry technology.Data from the assay component ERF_TW_TR_rTSPO was analyzed at the assay endpoint, ERF_TW_TR_rTSPO, in the positive analysis fitting direction relative to DMSO as the negative control and baseline of activity. Using a type of binding reporter, loss-of-signal activity can be used to understand changes in transporter binding as they relate to gene TSPO. To generalize the intended target to other relatable targets, this assay endpoint is annotated to the transporter intended target family, where the subfamily is cholesterol transporter.
Cells are incubated for 15 minutes at room temprature with [3H]PK 11195 (0.2 nM) as lingand.Test Sample Requirements: Minimum for 1) Screen: 60 ul of 10 mM stock -OR- 1 mg (pre-weighed) for 10uM final testing. . 2) Dose Response: 90 ul of 10 mM stock -OR- 1 mg (pre-weighed) for a top concentration at 10uM. .

rat Peripheral Benzodiazepine Receptor (PBR), Tspo (gene 24230), sequence (P16257 whole entry, looked up): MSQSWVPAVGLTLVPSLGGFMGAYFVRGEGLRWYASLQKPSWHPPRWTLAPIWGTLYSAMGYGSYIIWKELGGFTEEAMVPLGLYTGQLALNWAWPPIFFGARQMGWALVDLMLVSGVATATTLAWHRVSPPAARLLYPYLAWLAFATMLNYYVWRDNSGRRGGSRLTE

Row | SMILES | AC50
1 | O=C(/C=C/c1ccc(O)cc1)CC(=O)/C=C/c1ccc(O)cc1 | 161 nM (active)
2 | COc1cc(CCC(=O)CC(=O)CCc2ccc(O)c(OC)c2)ccc1O | 2550 nM (active)
